# Screens (PubChem)
# HepG2 tox-1 – HepG2 cytotoxicity, counter-screen for TGF-b inhibitors. hit rate 0.76% among 410,000. AID 588856. HepG2 CAGA-GFP viability, ATP luminescence, 18 h. Potency, µM (series often up to 46.1 µM), hits mostly cytotoxic
#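 CellTiter-Glo luminescence gave cytotoxicity after 18 hours at 37 degrees C. The cells were HepG2 CAGA-GFP in 1% FBS DMEM, stimulated with 500 pg/mL TGF-beta after compound addition. %Activity was normalised to no-cell wells (complete cell-killing) and DMSO (no toxicity), and curves were fitted and classified.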
# ATXN2 expr inh – reduces ATXN2 reporter expression in HEK-293 cells; HEK-293 ATXN2-luciferase reporter, luminescence, 24 h; Potency, µM (series often up to 57 µM), actives largely listed as inhibitors; hit rate 0.72% among 360,000; AID 1745845; note: nearly all actives have a fitted effect of over 55% in size
#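 qHTS (up to 57 uM final) was run with 24 h compound exposure of reporter cells at 37 °C. Each well was multiplexed: SteadyGlo luminescence measured ATXN2-luciferase expression after a fluorogenic Gly-Phe-AFC viability readout (25 uM final).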
# GLP1R ag – activates the human GLP-1 receptor | Potency, µM (titrated, usually from 45.6 µM), usual class: activators | P43220 | hit rate 0.007% among 380,000 | HEK293 GLP-1R CRE-luciferase, luminescence, 4-6 h; cells express a hypersensitive GLP-1R form
# Target sequence (P43220 whole entry, looked up): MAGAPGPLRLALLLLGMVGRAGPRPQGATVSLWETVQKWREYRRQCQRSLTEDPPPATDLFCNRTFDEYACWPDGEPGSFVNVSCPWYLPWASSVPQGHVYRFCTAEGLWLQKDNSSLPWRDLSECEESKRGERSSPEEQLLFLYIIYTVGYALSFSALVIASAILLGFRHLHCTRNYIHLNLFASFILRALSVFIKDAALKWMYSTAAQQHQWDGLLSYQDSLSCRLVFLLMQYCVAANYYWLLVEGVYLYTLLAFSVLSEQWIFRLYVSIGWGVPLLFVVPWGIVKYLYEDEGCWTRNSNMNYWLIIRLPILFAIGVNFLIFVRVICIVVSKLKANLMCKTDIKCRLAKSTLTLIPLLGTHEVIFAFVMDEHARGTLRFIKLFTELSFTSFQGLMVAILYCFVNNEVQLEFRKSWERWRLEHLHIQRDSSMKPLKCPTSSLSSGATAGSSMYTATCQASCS
# S2 tox – reduces viability in counter-screen for ATXN expression inhibitors | Potency, µM (titrated, usually from 56.7 µM), most hits filed as cytotoxic | hit rate 0.49% among 400,000 | S2 cells (HEK-293 line with an ATXN2-luciferase reporter) viability, CellTiter-Fluor protease fluorescence, 24 h; note: nearly all actives have a fitted effect of over 40% in size
# GLP1R inv ag – inverse agonists of human GLP-1 receptor; P43220; HEK293 GLP-1R CRE-luciferase, luminescence, 24 h; GLP-1R form is constitutively active; Potency, µM (top dose mostly 38.3 µM), hits mostly inhibitors; hit rate 1.6% among 410,000; note: nearly all actives have a fitted effect of over 55% in size
#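 HEK293 cells stably co-expressing constitutively active GLP-1R and a cAMP-responsive luciferase reporter were seeded in DMEM with 10% Nu serum, given compounds after 12 h, and incubated 24 h at 37 deg C. Luminescence was then read.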
# TGFb inhibitor – TGF-b pathway inhibition. HepG2 CAGA-GFP TGF-b/SMAD3 reporter, GFP fluorescence, 18 h; TGF-beta stimulated, 500 pg/mL final. Potency, µM (highest dose often 46.1 µM), hits mostly inhibitors. hit rate 1.2% among 410,000; note: nearly all actives have a fitted effect of over 65% in size
#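 HEPG2 CAGA-GFP reporter cells (1000/well, DMEM with 1% FBS) received compounds, then recombinant TGF-beta at 500 pg/mL final for 18 hours at 37 degrees C. Per-cell GFP summed per well was normalised to unstimulated and stimulated DMSO controls before curve fitting.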
# TGFb confirm – confirmation of TGF-b signaling inhibitors in HepG2 reporter cells. shares compounds with TGFb inhibitor. HepG2 CAGA-GFP TGF-b reporter, GFP fluorescence, 18 h; cells stimulated with TGF-beta, 500 pg/mL. Potency, µM (highest dose often 46.1 µM), hits mostly inhibitors. hit rate 63% among 1,600. AID 720534; note: nearly all actives have a fitted effect of over 65% in size
# HepG2 tox-2 – toxic to HepG2 cells in TGF-b counterscreen. hit rate 27% among 1,600. Potency, µM (series often up to 46.1 µM), hits mostly inhibitors. HepG2 CAGA-GFP viability, ATP luminescence, 18 h; cells stimulated with TGF-beta, 500 pg/mL. shares compounds with TGFb inhibitor; note: nearly all actives have a fitted effect of over 70% in size
# CCL64 TGFb inh – TGF-b inhibition, CCL64 orthogonal assay; shares compounds with TGFb inhibitor; CCL64 CAGA-GFP reporter, TGF-b stimulated, GFP fluorescence, 18 h; Potency, µM (top dose mostly 46.1 µM), actives largely listed as inhibitors; hit rate 41% among 1,600; AID 720536; note: nearly all actives have a fitted effect of over 65% in size
# TGFb COP inh – blocks TGF-b signaling in HepG2 COP reporter; HepG2 COP-GFP TGF-b reporter, GFP fluorescence, 18 h; cells stimulated by added recombinant TGF-beta; hit rate 3% among 1,600; Potency, µM (series often up to 46.1 µM), most hits filed as inhibitors; AID 720537; shares compounds with TGFb inhibitor; note: nearly all actives have a fitted effect of over 70% in size
# A number is an active result; 0 = inactive; ? = inconclusive; - = no result shown. The list is not random: actives were taken first. Their share in the collection is about 3.7%. Calls come from the whole dose curve; as a rule, active = well fitted curve in the direction sought with a large enough effect; inconclusive = small, poorly fitted or top-dose-only effect, or another doubt; inactive = no such curve, though single readings can be large; an effect the other way counts as inactive or inconclusive.
SMILES,HepG2 tox-1,ATXN2 expr inh,GLP1R ag,S2 tox,GLP1R inv ag,TGFb inhibitor,TGFb confirm,HepG2 tox-2,CCL64 TGFb inh,TGFb COP inh
CCCCCOC(=O)c1[nH]c2c(c1C)C(=O)CC(c1ccco1)C2 (stereo not drawn),0,0,0,?,0,0.79µM,1.2µM,0,0.23µM,0
Cc1cccc(NC(=O)CSc2cccc3cccnc23)c1C,0,0,0,0,0,?,-,-,-,-
CC(=O)OC/C=C(C)/C=C/C=C(C)/C=C/C1=C(C)CCCC1(C)C,-,0,0,0,-,-,-,-,-,-
CC[C@]12c3[nH]c4cc(-c5ccco5)ccc4c3CCN1C(=O)[C@@H](CC(=O)NCc1cccc(C(F)(F)F)c1)C[C@@H]2C(=O)N1CCN(C(=O)C2CC2)CC1,0,?,0,?,?,10µM,14.6µM,?,?,0
Cc1ccccc1OCCNC(=O)c1ccccc1Sc1ccccc1C#N,0,0,0,0,?,10µM,0,0,0,0
N#Cc1ccc(S(=O)(=O)N2CCN(c3nc(-c4cccs4)nc4ccccc34)CC2)cc1,0,-,-,-,-,0,-,-,-,-
CN(C(=O)/C=C/c1ccc([N+](=O)[O-])s1)c1ccccc1,11µM,?,0,-,0,10µM,23µM,?,21µM,?
O=C(Nc1cccc(NC(=O)c2cccs2)c1)c1ccc([N+](=O)[O-])o1,22µM,?,0,?,0,5.6µM,5.2µM,21µM,12µM,?
O=C1C(Nc2ccccc2)=C/C(=N/S(=O)(=O)c2cccs2)c2ccccc21,3.5µM,7.9µM,0,-,0,4µM,2.6µM,2.6µM,3.3µM,?
O=C(Nc1ccc(S(=O)(=O)N2CCOCC2)cc1)c1ccc([N+](=O)[O-])o1,0,?,0,?,0,6.3µM,3.3µM,13µM,12µM,?
Cc1ccc(C(=O)Nc2cccc3[nH]c(C(F)(F)F)nc23)cc1,0,0,0,0,8.9µM,11µM,15µM,?,?,0
COc1cc(/C=N/n2cc(-c3ccccc3)[nH]c2=S)cc(OC)c1O,0,-,0,0,0,16µM,15µM,0,0,0
C/C(=N\NC(=O)CCCNc1ccccc1)c1ccncc1,0,0,0,0,0,0,-,-,-,-
COc1ccccc1N1C(=O)C2CC(C)=C(C)CC2C1=O (stereo not drawn),0,0,0,0,0,0,-,-,-,-
COc1ccc(/C=C/C(=O)c2ccc([N+](=O)[O-])o2)cc1,0,?,0,?,0,?,-,-,-,-
C=CC[C@H](CC(=O)N(CCO)Cc1ccccc1)C(=O)N[C@H](COC(=O)[C@@H](CC=C)Cc1ccc(F)cc1)Cc1c[nH]c2ccccc12,0,?,0,?,0,13µM,16µM,0,?,0
CCOC(=O)c1sc(N2C(=O)c3oc4ccc(F)cc4c(=O)c3C2c2ccc(C)cc2)nc1C (stereo not drawn),0,-,-,-,-,0,-,-,-,-
O=C(Nc1cccc(Nc2ccccc2)c1)c1cnn2c1NC(=C1CC1)C=C2C(F)F,0,-,-,-,-,0,-,-,-,-
Nc1ncnc2c(C3OC(CO)C(O)C3O)scc12 (stereo not drawn),0,?,0,?,?,0,0.016µM,0.073µM,0.92µM,0
CCOc1ccc(S(=O)(=O)N2CCN(C(=S)NCc3ccco3)CC2)cc1,0,0,0,0,?,8.91µM,?,0,?,0
Cc1cc(C)c2sc(N(CCN(C)C)C(=O)c3cc(Cl)sc3Cl)nc2c1,0,0,0,0,?,0,-,-,-,-
COC(=O)CCCCC(CCSS/C(CCO)=C(\C)N(C=O)Cc1cnc(C)nc1N)SC(C)=O (stereo not drawn),-,0,-,0,-,-,-,-,-,-
O=C(COc1ccc(Cl)cc1Cl)NCCSc1ccc(Cl)cc1,0,0,0,0,0,16µM,?,?,?,0
Cc1cc(C)c2oc(C(=O)Nc3nnc(C(C)C)s3)cc(=O)c2c1,0,-,0,0,0,0,-,-,-,-
CN(C)c1ccc(/C=C/c2ccc3ccccc3[n+]2[O-])cc1,0,-,-,-,-,0,-,-,-,-
SMILES,HepG2 tox-1,ATXN2 expr inh,GLP1R ag,S2 tox,GLP1R inv ag,TGFb inhibitor,TGFb confirm,HepG2 tox-2,CCL64 TGFb inh,TGFb COP inh
Cc1cccc(/C=C/C(=O)c2ccc([N+](=O)[O-])o2)c1,10µM,10µM,0,10µM,0,2.2µM,3.3µM,5.2µM,2.1µM,?
Cc1onc(-c2ccccc2Cl)c1C(=O)Nc1cccc(-c2cn3cccnc3n2)c1,0,0,0,0,0,?,?,0,0,0
Cc1nn2c(Nc3ccc(F)cc3)c3c(nc2c1-c1ccccc1)CCC3,0,0,0,0,0,?,-,-,-,-
COC(=O)c1ccccc1NC1=C/C(=N\S(=O)(=O)c2cccs2)c2ccccc2C1=O,0,4µM,0,7.1µM,?,?,7.3µM,15µM,3.3µM,16µM
Cc1ccc(Cc2nc3ccccc3n2C(CCc2ccccc2)c2nc3ccccc3[nH]2)cc1 (stereo not drawn),-,-,-,-,0,-,-,-,-,-
COc1ccc(-c2nc(-c3ccc4c(c3)OCO4)[nH]c2-c2ccc(OC)cc2)cc1,0,0,0,?,?,0,23µM,?,26µM,0
Oc1ccc(/C=N/n2cc(-c3ccccc3)[nH]c2=S)cc1,0,0,0,0,0,0,-,-,-,-
CC(C)(C)n1ncc2c(=O)n(Cc3ccccc3C#N)cnc21,0,-,-,-,-,0,-,-,-,-
CCOC(=O)c1ccc(Cl)c(NC(=O)c2ccc(-c3ccccc3)cc2)c1,0,?,0,?,0,0,-,-,-,-
Cc1ccc2c(c1)-c1c(c(C(=O)N3CCN(c4cc(C)ccc4C)CC3)nn1C)CS2,0,-,-,-,0,0,-,-,-,-
CCOC(=O)Cn1c(COc2ccccc2OC)[n+](C)c2ccccc21,0,-,0,0,0,0,-,-,-,-
